# Measurements: PubChem BioAssay
# Activity calls are given as the source filed them.
# Tests used:
# [1] = system: Human papillomavirus type 1a protein E7 (residues 44-93); experiment: HPV1a E7 fragment binders on microarrays, primary screen, biochemical, small-molecule microarray, residues 44-93, 635 nm fluorescence (AID 1108); conditions: small-molecule microarray binding, fluorescence 635 nm; higher = more signal;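 further: E7 fragment applied at 1 µg/mL in TBST for 1 h at 4 C; score combines spot fluorescence with its signal to noise ratio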
# [2] = modulators of HCV replicon luciferase signal, primary screen, HCV replication inhibitor project, Huh7 cells, luciferase reporter (AID 1109); conditions: 48 h, higher = more signal;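 further: huh7 hepatoma cells harbouring a luciferase neomycin HCV replicon reporter; luciferase luminescence as measure of HCV replicon replication; test concentration not given here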
# [3] = target: Left-right determination factor 2 (Homo sapiens) (UniProt O00292); experiment: LEFTY2 binders on small-molecule microarrays, primary screen, biochemical, small-molecule microarray, 635 nm fluorescence scan (AID 1110); conditions: LEFTY2 binding, higher = more signal
# Chain of Left-right determination factor 2 (Homo sapiens) (O00292 whole entry, looked up): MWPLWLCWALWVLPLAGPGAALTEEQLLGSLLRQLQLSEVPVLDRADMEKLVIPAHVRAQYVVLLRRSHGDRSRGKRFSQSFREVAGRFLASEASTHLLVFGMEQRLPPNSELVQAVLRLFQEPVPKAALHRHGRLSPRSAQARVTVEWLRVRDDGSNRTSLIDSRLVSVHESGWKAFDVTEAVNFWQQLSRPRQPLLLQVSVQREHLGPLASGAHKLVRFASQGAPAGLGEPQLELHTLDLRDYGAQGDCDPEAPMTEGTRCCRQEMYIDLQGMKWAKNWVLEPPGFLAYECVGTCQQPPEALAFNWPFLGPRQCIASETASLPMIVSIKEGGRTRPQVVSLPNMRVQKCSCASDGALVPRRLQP
# [4] = target: Calmodulin-1 (Homo sapiens) (UniProt P0DP23); experiment: CALM1 binders on microarrays, EGTA buffer, profiling panel, biochemical, small-molecule microarray, Cy5-labelled CALM1 (AID 1111); conditions: Cy5-CALM1 binding fluorescence, higher = more signal;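 further: labelled calmodulin applied in Tris saline Tween buffer holding calcium plus EGTA and DTT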
# [5] = target: Calmodulin-1 (Homo sapiens) (UniProt P0DP23); experiment: calcium-bound CALM1 binders on microarrays, profiling panel, artefact control for SMM control-protein annotation, biochemical, small-molecule microarray, Cy5-labelled CALM1, plus calcium (AID 1112); conditions: Cy5-CALM1 binding fluorescence, higher = more signal;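 further: score merges spot fluorescence with signal to noise from triplicate slides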
# [6] = small-molecule microarray binders of probe aWnt5a, primary screen, biochemical, biotinylated probe, 635/667 nm fluorescence (AID 1113); conditions: higher = more signal;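 further: score merges 667 nm fluorescence intensity with signal-to-noise per printed feature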
# [7] = small-molecule microarray binders of probe aShh, primary screen, biochemical, biotinylated probe, 635/667 nm fluorescence (AID 1114); conditions: higher = more signal;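 further: probe is biotin-labelled aShh protein from a stem cell growth factor screen; measures binding of labelled protein to compounds printed on the slide; score merges feature fluorescence at 667 nm with signal-to-noise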
# [8] = small-molecule microarray binders of probe aNog, primary screen, biochemical, biotinylated probe, 635/667 nm fluorescence (AID 1115); conditions: higher = more signal;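 further: probe is biotinylated aNog protein used at 0.15 µg/mL for 1 h at 4 C; z-score combines 667 nm fluorescence of each spot with its signal to noise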
# [9] = target: Torsin-1A-interacting protein 1 (Homo sapiens) (UniProt Q5JTV8); experiment: LAP1 binders from COS7 cell lysate, primary screen, small-molecule microarray, 635/667 nm fluorescence (AID 1116); conditions: COS7-hLAP1 lysate binding, 635 nm fluorescence, higher = more signal
# Chain of Torsin-1A-interacting protein 1 (Homo sapiens) (Q5JTV8 whole entry, looked up): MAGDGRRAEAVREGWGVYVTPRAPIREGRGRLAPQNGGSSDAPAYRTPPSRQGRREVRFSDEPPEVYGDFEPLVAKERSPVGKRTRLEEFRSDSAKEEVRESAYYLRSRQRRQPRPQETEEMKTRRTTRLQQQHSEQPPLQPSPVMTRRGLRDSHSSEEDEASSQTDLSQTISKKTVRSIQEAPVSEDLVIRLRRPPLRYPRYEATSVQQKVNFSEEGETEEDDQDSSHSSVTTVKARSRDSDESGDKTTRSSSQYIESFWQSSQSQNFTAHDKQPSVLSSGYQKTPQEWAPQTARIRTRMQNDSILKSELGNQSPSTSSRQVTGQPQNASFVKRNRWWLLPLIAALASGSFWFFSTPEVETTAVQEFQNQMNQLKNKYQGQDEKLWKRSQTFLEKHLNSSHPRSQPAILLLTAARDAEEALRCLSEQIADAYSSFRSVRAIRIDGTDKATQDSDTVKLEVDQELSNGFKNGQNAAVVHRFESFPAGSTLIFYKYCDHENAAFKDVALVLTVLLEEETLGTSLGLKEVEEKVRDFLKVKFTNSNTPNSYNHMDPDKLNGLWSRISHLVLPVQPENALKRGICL
# [10] = target: Alpha-bungarotoxin (Bungarus multicinctus) (UniProt P60615); experiment: alpha-bungarotoxin binders on microarray, profiling panel, artefact control for SMM control protein annotation, biochemical, small-molecule microarray, Alexa647 label, 635/667 nm fluorescence (AID 1117); conditions: alpha-BTX-A647 binding fluorescence, higher = more signal
# Chain of Alpha-bungarotoxin (Bungarus multicinctus) (P60615 whole entry, looked up): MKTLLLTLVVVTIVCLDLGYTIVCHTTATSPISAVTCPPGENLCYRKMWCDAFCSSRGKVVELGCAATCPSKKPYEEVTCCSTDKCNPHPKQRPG
# Albumin (Bos taurus) = Albumin (Bos taurus) (UniProt P02769); experiment: bovine serum albumin binders on microarray, profiling panel, artefact control for SMM control protein annotation, biochemical, small-molecule microarray, Alexa647 label, 635/667 nm fluorescence (AID 1118); conditions: BSA-A647 binding, fluorescence 635 nm, higher = more signal;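 further: score merges 667 nm emission intensity and signal-to-noise per printed compound spot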
# Chain of Albumin (Bos taurus) (P02769 whole entry, looked up): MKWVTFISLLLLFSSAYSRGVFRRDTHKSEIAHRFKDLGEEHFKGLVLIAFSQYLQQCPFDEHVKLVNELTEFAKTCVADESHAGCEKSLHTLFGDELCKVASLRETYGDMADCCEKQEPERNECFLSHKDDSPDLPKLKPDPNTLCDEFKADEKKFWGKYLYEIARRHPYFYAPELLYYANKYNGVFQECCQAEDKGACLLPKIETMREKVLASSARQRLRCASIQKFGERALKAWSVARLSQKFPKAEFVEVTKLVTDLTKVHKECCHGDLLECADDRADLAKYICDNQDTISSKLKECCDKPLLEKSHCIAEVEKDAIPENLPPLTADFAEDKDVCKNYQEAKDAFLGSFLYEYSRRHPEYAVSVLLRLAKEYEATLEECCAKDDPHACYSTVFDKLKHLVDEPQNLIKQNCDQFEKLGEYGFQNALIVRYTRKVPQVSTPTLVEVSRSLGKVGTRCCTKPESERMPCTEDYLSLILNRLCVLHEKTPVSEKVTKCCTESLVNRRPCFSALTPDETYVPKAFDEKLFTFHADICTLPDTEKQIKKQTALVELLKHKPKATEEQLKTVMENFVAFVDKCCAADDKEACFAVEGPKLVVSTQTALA
# [11] = small-molecule microarray binders of probe aXIP, primary screen, biochemical, NeuroSMM set, 635/667 nm fluorescence (AID 1119); conditions: higher = more signal, called active from +8 up or from −8 down;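 further: probe is the protein aXip251-270 applied at 1 µg/mL to compound-printed slides; binding of probe to printed compounds measured as 667 nm fluorescence plus signal to noise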
# [12] = small-molecule binders of probe aNOTCH3, primary screen, biochemical, small-molecule microarray, 635/667 nm fluorescence (AID 1120); conditions: higher = more signal;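 further: probe is a biotin-tagged antibody raised against NOTCH3 rather than NOTCH3 protein; score merges spot fluorescence near 667 nm with spot signal to noise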
# [13] = small-molecule binders of probe aNOTCH2, primary screen, biochemical, small-molecule microarray, 635/667 nm fluorescence (AID 1121); conditions: higher = more signal;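 further: score merges feature fluorescence read at 667 nm with its signal to noise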
# [14] = target: Carbonic anhydrase 2 (Homo sapiens) (UniProt P00918); experiment: CAII small-molecule binders, profiling panel, biochemical, small-molecule microarray, Alexa647-labelled CAII (AID 1122); conditions: CAII-A647 binding fluorescence, higher = more signal
# [15] = COS7 lysate on small-molecule microarray, probe aHis, 635 nm (AID 1123); conditions: COS7 cell lysate, fluorescence, higher = more signal;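 further: z-score combines 667nm fluorescence intensity with signal-to-noise per printed compound spot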
# [16] = compound binding in COS7 lysate, probe aLAP1, primary screen, cell lysate, small-molecule microarray (AID 1124); conditions: probe aLAP1, fluorescence, higher = more signal;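 further: lysate comes from COS7 cells expressing LAP1 and is applied at 0.3 µg/mL; score merges spot fluorescence near 667 nm with signal-to-noise over triplicate slides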
# Sam68 (KHDRBS1) = experiment: Sam68 small-molecule binders, primary screen, biochemical, small-molecule microarray, 635 nm fluorescence (AID 1125); conditions: small-molecule microarray binding, higher = more signal;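 further: score merges 667 nm channel intensity with signal to noise over triplicate slides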
# [17] = system: Chordin-like protein 2 (CHRDL2); experiment: CHRDL2 small-molecule binders, primary screen, biochemical, small-molecule microarray, 635 nm fluorescence (AID 1126); conditions: small-molecule microarray binding, fluorescence 635 nm; higher = more signal;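 further: printed compound slides probed with Chrdl2 protein at 4 µg/mL for 1 h at 4 C; score merges 667 nm emission intensity with signal to noise over three replicate slides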
# [18] = target: Concanavalin-A (Canavalia ensiformis) (UniProt P02866); experiment: ConA small-molecule binders, primary screen, artefact control for SMM control protein annotation, biochemical, small-molecule microarray, Alexa647 label, 635 nm (AID 1127); conditions: ConA-A647 binding fluorescence, higher = more signal;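 further: z combines 667 nm emission intensity with signal-to-noise across three replicate slides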
# Chain of Concanavalin-A (Canavalia ensiformis) (P02866 whole entry, looked up): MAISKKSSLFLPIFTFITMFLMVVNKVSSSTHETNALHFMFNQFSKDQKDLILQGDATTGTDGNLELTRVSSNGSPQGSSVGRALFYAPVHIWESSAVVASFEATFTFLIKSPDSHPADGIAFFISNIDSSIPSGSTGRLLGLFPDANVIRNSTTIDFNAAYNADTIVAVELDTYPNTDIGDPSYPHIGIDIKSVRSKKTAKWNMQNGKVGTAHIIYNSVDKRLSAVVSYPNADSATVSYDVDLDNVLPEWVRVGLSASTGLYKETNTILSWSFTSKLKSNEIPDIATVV
SMILES,composite z-score [1],z-score [2],composite z-score [3],composite z-score [4],composite z-score [5],composite z-score [6],composite z-score [7],composite z-score [8],composite z-score [9],composite z-score [10],composite z-score (Albumin (Bos taurus)),composite Z-score [11],composite z-score [12],composite z-score [13],composite z-score [14],composite z-score [15],composite z-score [16],composite z-score (Sam68 (KHDRBS1)),composite z-score [17],composite z-score [18]
CCOC(=O)C[C@H]1[C@H](OC(=O)c2ccc(C(=O)c3ccccc3)cc2)[C@@H](NC(=O)c2ccc(-c3ccccc3)cc2)c2cc(OCCCO)ccc2N1C(=O)Cc1ccc(OC)cc1,0.625,-0.751,0.176,0.439,-0.122,-0.0236,-0.214,-0.468,0.759,0.355,0.519,-0.153 (inactive),0.16,0.121,0.177,0.93,0.0285,0.512,-0.0479,0.458
CCOC(=O)C1=C[C@@H](c2ccccc2)N(S(=O)(=O)c2ccc(C)cc2)[C@H]1c1ccc(OC)cc1,0.796,-1.92,0.976,1.6,0.736,0.661,0.926,1.25,0.118,1.24,0.72,-0.0164 (inactive),0.815,0.493,0.614,1.71,0.755,1.32,-0.224,1.1
[N-]=[N+]=NCc1ccccc1[C@H]1OC(c2ccc(OCCCO)cc2)=N[C@@]1(Cc1ccccc1N=[N+]=[N-])C(=O)NCC(O)CO (stereo not given in full),1.46,-1.75,-0.591,1.33,0.734,0.112,0.28,1.63,1.48,1.08,0.992,0.095 (inactive),0.483,-0.0859,0.7,1.8,0.0939,1.3,-0.603,1.09
CCOC(=O)C1=CC[C@@H](c2ccccc2)N(S(=O)(=O)c2ccc(C)cc2)[C@H]1c1ccccc1,1.1,-0.667,0.0056,0.578,0.626,0.0037,-0.138,-0.0496,0.46,0.995,0.831,-0.563 (inactive),0.107,-0.0806,0.453,0.69,-0.561,0.749,-0.221,1.07
O=C1C2C=CC(C(O)C3CC=CCC3)N(Nc3ccccc3)C2C(=O)N1c1ccccc1 (stereo not given),1.44,-0.463,0.0066,1.08,-0.0425,-0.098,0.128,0.821,0.946,1.78,0.918,2.06 (inactive),0.366,0.0607,0.749,2.33,0.093,1.07,0.718,0.567
COC(=O)[C@@]1(Cc2ccc(OC)cc2)[C@H]2c3cc(C(=O)N(C)C)n(Cc4ccc(OC(F)(F)F)cc4)c3C[C@H]2CN1C(=O)c1ccccc1,0.38,-3.63,-0.0954,0.417,0.267,-0.0807,0.337,0.196,1.58,-0.114,0.953,0.255 (inactive),0.11,0.141,0.822,1.74,-0.0771,-0.264,-0.899,-0.467
COc1cc(NN2C(C(O)c3ccc(N(C)C)cc3)C=CC3C(=O)N(c4ccccc4)C(=O)C32)cc(OC)c1OC (stereo not given),1.36,-0.99,0.143,0.68,0.0572,0.112,0.184,0.531,0.639,0.738,0.353,0.785 (inactive),0.448,0.0606,0.192,0.68,-0.196,0.913,-0.148,0.0693
CCC1=C2CN(Cc3ccccc3)[C@@H](C(=O)Cc3ccccc3)C2C=CCC1 (stereo not given in full),1.4,-0.618,0.133,-0.0133,-0.429,-0.124,-0.211,-0.185,0.0878,0.0601,0.912,-0.496 (inactive),0.0293,-0.149,0.679,1.58,-0.186,0.169,-0.263,0.351
CCOC(=O)C[C@H]1[C@H](OC(=O)c2cc3ccccc3oc2=O)[C@@H](NC(=O)CC(C)C)c2cc(OCCCO)ccc2N1C(=O)c1ccc2ccccc2n1,1.05,-0.359,0.643,-0.134,-0.35,-0.152,-0.154,-0.143,0.0785,0.643,0.42,-0.077 (inactive),0.191,-0.237,0.43,1.04,0.102,1.26,0.324,0.625
CC(C)c1ccc(NN2C(C(O)c3ccc(F)cc3)C=CC3C(=O)N(c4ccccc4)C(=O)C32)cc1 (stereo not given),1.44,-0.619,0.397,1.24,-0.0298,0.105,0.246,1.75,0.305,1.39,0.839,0.131 (inactive),0.378,0.0147,0.378,2.79,0.846,1.31,-0.0773,1.1
